Measured values from PubChem BioAssay (EPA / NIEHS).
Records with an inconclusive call do not appear. Activity calls are given as the source filed them. The calls were made as follows, unless noted: active = hit-call score of the fitted dose curve at least 0.9, where 1 is the maximum; inactive = score below 0.9.

What was measured:
[1] = CCTE_Shafer_MEA_dev_burst_duration_mean: CCTE's Neural Network Formation Assay for Mean Burst Duration, Shafer Lab (AID 2284045);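 also: curve fitted for loss meaning shorter burst duration than DMSO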
In short: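 Mean single-electrode burst duration (first to last spike), averaged over bursting electrodes per well, then integrated as area-under-curve across recordings at days 5, 7, 9 and 12. Rat cortical cultures on MEAs, compound present from plating, refreshed at feeds.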

[2] = CCTE_Shafer_MEA_dev_interburst_interval_mean: CCTE's Neural Network Formation Assay for Mean Interburst Interval, Shafer Lab (AID 2284046);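 also: well-mean interburst interval of bursting electrodes as AUC over four recording days; curve fitted for decrease in interburst interval relative to DMSO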
In short: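 Primary rat cortical neurons on PEI-coated 48-well MEA plates (laminin added with cells at plating) (16 electrodes/well), exposed from plating day 0 with renewal at DIV 5 and 9. Mean inter-burst interval averaged over bursting electrodes, AUC across days 5, 7, 9, 12; DMSO baseline.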

[3] = CCTE_Shafer_MEA_dev_inter_network_spike_interval_mean: CCTE's Neural Network Formation Assay for Mean Inter-network Spike Interval, Shafer Lab (AID 2284047);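 also: potency for a decrease in mean inter-network spike interval below DMSO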
In short: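 Mean time between consecutive network-spike peaks, recorded extracellularly (adaptive spike detection) on DIV 5, 7, 9 and 12, summarized as trapezoidal AUC. Rat cortical cultures on MEAs dosed continuously days 0–12, re-dosed at feeds; loss-of-signal fit relative to DMSO.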

[4] = CCTE_Shafer_MEA_dev_network_spike_number: CCTE's Neural Network Formation Assay for Number of Network Spikes, Shafer Lab (AID 2284048);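 also: synchronized bursts across electrodes counted on days 5 7 9 12 and integrated as AUC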
In short: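 Number of network spikes (coordinated firing across electrodes) recorded on days 5, 7, 9 and 12 and summarised as area under the curve. Rat cortical cultures on MEA, continuous compound exposure with full medium/treatment exchange at DIV 5 and 9.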

[5] = CCTE_Shafer_MEA_dev_network_spike_peak: CCTE's Neural Network Formation Assay for Mean Number of Electrodes in Network Spike, Shafer Lab (AID 2284049);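 also: fitted for loss of signal meaning fewer electrodes in network spikes than DMSO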
In short: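 Rat cortical primary culture, 1.5 x 10^5 cells/well, 48-well MEA (16 electrodes/well). Dosing day 0 through DIV 12, full media/compound exchange DIV 5, 9. AxIS adaptive spike detection; AUC over days 5/7/9/12; loss-of-signal vs DMSO.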

[6] = CCTE_Shafer_MEA_dev_spike_duration_mean: CCTE's Neural Network Formation Assay for Mean Spike Duration, Shafer Lab (AID 2284051);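 also: mean network spike duration pooled as area under curve over DIV 5 to 12 recordings; potency for a decrease in mean network spike duration versus DMSO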
In short: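 Spontaneous activity was recorded on days 5, 7, 9 and 12 from rat cortical cultures grown on microelectrode arrays and dosed continuously from day 0, with media and compound renewed after the DIV 5 and 9 recordings. Network-spike duration was collapsed by area under the curve.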

[7] = CCTE_Shafer_MEA_dev_network_spike_duration_std: CCTE's Neural Network Formation Assay for Standard Deviation of Network Spike Duration, Shafer Lab (AID 2284052);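 also: hits are decreases in network spike duration SD versus DMSO vehicle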
In short: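 Network spike duration variability was collapsed across recordings on days 5, 7, 9 and 12 by trapezoidal area-under-curve and fitted downward against DMSO. Cultures were rat cortical neurons on PEI-coated MEA plates, dosed continuously from plating, refed with compound DIV 5/9.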

[8] = CCTE_Shafer_MEA_dev_per_network_spike_spike_number_mean: CCTE's Neural Network Formation Assay for Mean Number of Spikes in a Network Spike, Shafer Lab (AID 2284053);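 also: fitted as decrease in spikes per network spike relative to DMSO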
In short: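 Mean spike count within each network spike, taken in a 0.05 s window at its peak, was recorded on days 5, 7, 9 and 12 and integrated as trapezoidal area under the curve. Rat cortical cultures on MEA plates received continuous compound from day 0, refreshed at medium changes on DIV 5 and 9.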

[9] = CCTE_Shafer_MEA_dev_per_network_spike_spike_percent: CCTE's Neural Network Formation Assay for Percent of Spikes in a Network Spike, Shafer Lab (AID 2284054)
In short: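 Metric: fraction of spikes falling in a 0.05 s window at network-spike peaks. Recordings were made on days 5, 7, 9 and 12 and collapsed by trapezoidal AUC. Cultures were rat cortical neurons on MEA plates, dosed continuously from plating, re-dosed at media changes.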

[10] = UKN5_HCS_SBAD2_cell_viability: Viability Assessment in the University of Konstanz (UKN) Leist Lab Neurite Outgrowth Assay in human iPSC-derived immature Dorsal Root Ganglia Neurons (UKN5) (AID 2284056)
In short: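 iPSC-derived immature peripheral neurons (SBAD2) seeded on Matrigel with CHIR99021, SU5402 and DAPT, dosed 1 h later for 24 h. Viability from Hoechst H-33342 and calcein-AM live staining, high-content imaging; bidirectional fit versus DMSO.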

[11] = CCTE_Shafer_MEA_dev_LDH: CCTE's Lactate Dehydrogenase Assay for Cytotoxicity in the Neural Network Formation Assay, Shafer Lab (AID 2284068; active = hit-call score of the fitted dose curve at least 0.9, where 1 is the maximum;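 also: exposure for twelve days from plating with re-dosing on DIV 5 and 9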)
In short: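 Primary rat cortical neurons were cultured on PEI-coated MEA plates and exposed from plating through day 12, with compound renewed at medium changes on DIV 5 and 9. LDH activity was read spectrophotometrically; loss of signal versus DMSO indicates reduced viability.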

[12] = UKN5_HCS_SBAD2_neurite_outgrowth: University of Konstanz (UKN) Leist Lab Neurite Outgrowth Assay in human iPSC-derived immature Dorsal Root Ganglia Neurons (UKN5) (AID 2284070); conditions: actives raise or lower the signal
In short: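 Neurite outgrowth is quantified as calcein-AM-labelled neurite area in human iPSC-derived peripheral neurons treated for 24 h, starting 1 h after plating in medium with CHIR99021 (1.5 uM), SU5402 (5 uM) and DAPT (5 uM).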

[13] = CCTE_Shafer_MEA_dev_AB: CCTE's Alamar Blue Assay for Cytotoxicity in the Neural Network Formation Assay, Shafer Lab (AID 2284083; active = hit-call score of the fitted dose curve at least 0.9, where 1 is the maximum;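 also: resazurin reduction fluorescence as viability of cultured neurons; twelve days of exposure from plating with re-dosing on DIV 5 and 9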)
In short: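 Resazurin fluorescence, relative to DMSO, gauges viability after twelve days of exposure that began at plating of rat cortical neurons (1.5 x 10^5 cells/well, 48-well MEA); treatment renewed with full medium exchange on DIV 5 and 9.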

[14] = CCTE_Shafer_MEA_dev_mutual_information_norm: CCTE's Neural Network Formation Assay for Mutual Information Normalization, Shafer Lab (AID 2284091);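 also: mutual information between electrodes summarised as area under curve across four recording days; potency is for a decrease in mutual information relative to DMSO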
In short: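 Shared information across electrodes, tracked on days 5, 7, 9 and 12 of network development and collapsed as trapezoidal area under the curve. Rat cortical cultures were treated continuously from plating, with treatment renewed at feeds on DIV 5 and 9; DMSO baseline, negative-direction fit.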

[15] = CCTE_Shafer_MEA_dev_correlation_coefficient_mean: CCTE's Neural Network Formation Assay for Mean Correlation Coefficient, Shafer Lab (AID 2284093);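 also: well mean pairwise spike train correlation integrated as AUC over recording days 5 to 12; potency fitted for loss of correlation relative to DMSO vehicle wells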
In short: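 Primary rat cortical neurons on PEI-coated 48-well MEA plates (16 electrodes/well) were exposed from plating day 0 through DIV12, with compound renewed at DIV5 and 9. Pairwise spike correlations were averaged per well; trapezoidal AUC across DIV5, 7, 9, 12.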

[16] = UKN2_HCS_IMR90_neural_migration: University of Konstanz (UKN) Leist Lab Neural Crest Cell Migration Assay in human induced IMR90 Pluripotent Stem Cells (UKN2) (AID 2284204); conditions: actives raise or lower the signal
In short: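 High-content imaging of calcein-AM and Hoechst stained cells quantifies migration into a stopper-defined gap after 24 h compound exposure. Neural crest cells from IMR90 iPSC migrated 24 h in EGF/FGF N2-S medium before dosing; DMSO baseline.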

[17] = UKN4_HCS_LUHMES_neurite_outgrowth: University of Konstanz (UKN) Leist Lab Neurite Outgrowth Assay in human LUHMES cells (UKN4) (AID 2284206); conditions: actives raise or lower the signal
In short: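 Neurite area in dopaminergic-model LUHMES neurons is measured by high-content imaging of calcein-AM after 24 h treatment starting shortly after day-2 replating; Hoechst staining tracks viability.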

[18] = CCTE_Mundy_HCI_Cortical_Synap_Neur_Matur_NeuriteSpotCountPerNeuriteLength: CCTE's Synaptogenesis and Neurite Maturation Assay in rat cortical cells for Neurite Spot Count per Neurite Length, Mundy Lab (AID 2284210)
In short: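 Synaptophysin spots per unit neurite length, measured by automated imaging of MAP2/synaptophysin/Hoechst-stained neurons. Cultures from rat cortex received chemical at DIV 7 with media change through DIV 12; glial growth arrested by AraC at DIV 5; DMSO baseline.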

[19] = CCTE_Mundy_HCI_Cortical_Synap_Neur_Matur_BPCount: CCTE's Synaptogenesis and Neurite Maturation Assay in rat cortical cells for Branch Point Count, Mundy Lab (AID 2284211)
In short: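 In this multiplexed morphology assay, cortical cells from rat receive chemicals at DIV 7 and are fixed at DIV 12, then immunostained and imaged; branch points are counted, with DMSO as baseline.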

[20] = CCTE_Mundy_HCI_Cortical_NOG_NeuriteCount: CCTE's Neurite Outgrowth Assay in rat cortical cells for Neurite Count, Mundy Lab (AID 2284212);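 also: cells fixed about two days after chemical exposure began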
In short: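 Rat cortical primary cells; compound added 2 h post-plating, 1/10 dilution of working solution. Anti-betaIII-tubulin/AF488 ICC; ArrayScan neurite count vs DMSO.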

Measured: AC50

CNCCC(Oc1ccc(C(F)(F)F)cc1)c1ccccc1 (stereo not given)
active: [1] 2.81 µM | [2] 4.18 µM | [3] 1.4 µM | [5] 2.8 µM | [6] 1.88 µM | [7] 2.01 µM | [8] 1.07 µM | [9] 7.65 µM | [10] 18.8 µM | [11] 2.08 µM | [12] 12.7 µM | [13] 5 µM | [14] 2.58 µM | [15] 4.19 µM | [16] 15 µM | [17] 7.3 µM | [18] 12 µM | [19] 6.57 µM | [20] 14.7 µM
inactive: [4]
